According to the supplement of paper PMC6555819:

What was measured:
Experiment in all cases: PBM binding z-score (relative to random genomic background probes); higher = stronger binding; sequences stand for … in GC…GCGATTGACAGCGTAGAATGAAGG
[1] = tested on: FXR:RXRa (NR concentration 270 nM, RXRa partner concentration 90 nM)
Procedure, shortened: (§1)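 Scanned fluorescence from custom Agilent 4×180K protein-binding microarrays was regression-normalized. Binding z-scores use random background probes as reference. Ligand-free nuclear receptor dimers were incubated on the arrays for 1 h and detected with antibodies against each partner (one per run).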

[2] = tested on: LXRa:RXRa (NR concentration 270 nM, RXRa partner concentration 90 nM)
Procedure, shortened: as §1

[3] = tested on: LXRa homodimer (NR concentration 270 nM)
Procedure, shortened: as §1

[4] = tested on: LXRb:RXRa (NR concentration 270 nM, RXRa partner concentration 90 nM)
Procedure, shortened: as §1

[5] = tested on: LXRb homodimer (NR concentration 270 nM)
Procedure, shortened: as §1

[6] = tested on: PPARa:RXRa (NR concentration 270 nM, RXRa partner concentration 90 nM)
Procedure, shortened: as §1

[7] = tested on: PPARg:RXRa (NR concentration 180 nM, RXRa partner concentration 90 nM)
Procedure, shortened: as §1

[8] = tested on: PPARg:RXRa 270nM:90nM, anti-RXR (NR concentration 270 nM, RXRa partner concentration 90 nM)
Procedure, shortened: as §1

[9] = tested on: PPARg:RXRa 30nM:10nM, anti-RXR (NR concentration 30 nM, RXRa partner concentration 10 nM)
Procedure, shortened: as §1

[10] = tested on: PPARg:RXRa 90nM:30nM, anti-RXR (NR concentration 90 nM, RXRa partner concentration 30 nM)
Procedure, shortened: as §1

[11] = tested on: PPARg:RXRa DBDmut IVT, anti-RXR (DBD mutation: RXRa K156A/R161A, NR concentration 270 nM, RXRa partner concentration 90 nM)
Procedure, shortened: as §1

[12] = tested on: PPARg:RXRa IVT, anti-PPARg (NR concentration 270 nM, RXRa partner concentration 90 nM)
Procedure, shortened: as §1

[13] = tested on: PPARg DBDmut:RXRa IVT, anti-PPARg (DBD mutation: PPARg1 K132A/R137A, NR concentration 270 nM, RXRa partner concentration 90 nM)
Procedure, shortened: as §1

[14] = tested on: PPARg DBDmut IVT, anti-PPARg (DBD mutation: PPARg1 K132A/R137A, NR concentration 270 nM)
Procedure, shortened: as §1

[15] = tested on: PPARg homodimer (NR concentration 180 nM)
Procedure, shortened: as §1

[16] = tested on: PXR:RXRa (NR concentration 270 nM, RXRa partner concentration 90 nM)
Procedure, shortened: as §1

[17] = tested on: PXR homodimer (NR concentration 270 nM)
Procedure, shortened: as §1

[18] = tested on: RARa:RXR (NR concentration 270 nM, RXRa partner concentration 90 nM)
Procedure, shortened: as §1

[19] = tested on: RARa homodimer (NR concentration 270 nM)
Procedure, shortened: as §1

[20] = tested on: RARb:RXRa (NR concentration 270 nM, RXRa partner concentration 90 nM)
Procedure, shortened: as §1

Sequence	PBM binding z-score [1]	PBM binding z-score [2]	PBM binding z-score [3]	PBM binding z-score [4]	PBM binding z-score [5]	PBM binding z-score [6]	PBM binding z-score [7]	PBM binding z-score [8]	PBM binding z-score [9]	PBM binding z-score [10]	PBM binding z-score [11]	PBM binding z-score [12]	PBM binding z-score [13]	PBM binding z-score [14]	PBM binding z-score [15]	PBM binding z-score [16]	PBM binding z-score [17]	PBM binding z-score [18]	PBM binding z-score [19]	PBM binding z-score [20]
GGACCGAGGGCAAGTTGATAGCAGAGTTTGATGG	0.721	0.322	-0.497	0.0428	-0.812	0.868	0.401	0.00699	-0.601	-0.0881	0.956	0.614	-1.14	-1.16	0.433	0.556	0.539	0.315	-0.39	2.6
TCGAGTAGGTTAGTCGGGGAATTCAGCCAACATA	-0.0396	-0.257	-0.394	-0.065	-0.946	0.287	-0.188	0.615	0.883	0.675	2.15	1.62	-0.453	-0.828	-0.2	-0.311	-0.47	-0.102	-0.0152	-0.105
ACTAGCAGGCCAAGTTTGGGTCACTAAAACAAAG	0.0701	0.104	-0.274	0.749	-0.496	1.58	0.26	0.637	-0.145	0.427	0.86	1.41	-0.183	-0.616	0.00653	0.707	-0.272	1.49	-0.238	1.79
CGTCCAAGGTCAATGCTAGGTTAGTGAAAGCATT	6.49	4.7	0.436	3.76	0.627	5.08	3.32	4.3	1.15	2.85	2.98	3.27	0.204	-0.204	2.37	3.78	0.753	3.88	0.52	5.04
ACTACAGGGTCACTAGGCCAGAGTAGGTACGAAT	6.17	3.51	-0.237	3.18	0.0917	5.65	7.54	5.96	2.62	5.05	3.3	5.46	1.45	0.752	2.24	2.67	0.0574	3.53	0.377	4.19
ATCTCTTGGTAACAAGTTCAGTGAAAGAGAGGAC	0.45	0.448	0.452	0.565	0.787	0.547	-0.00548	0.156	0.0559	0.28	-0.454	0.272	0.927	1.13	0.303	1.67	1.14	0.676	0.0703	1.37
GCTGCTAGGTCAGGTTGGTCAGTTAACGGGTACG	1.25	0.792	0.267	0.719	0.0842	1.6	0.425	0.836	-0.54	-0.0172	2.8	2.15	-1	-0.445	0.781	0.391	0.149	0.719	-0.401	3.21
CCTTCCGGGTCAAGGTTATAGCACGGGTGGTACG	5.06	3.34	0.142	2.85	0.13	4.95	5.1	5.24	2.15	4.32	2.99	4.69	0.688	0.0375	2.1	3.7	0.341	4.25	0.928	4.1
